# Assay results as given in PubChem BioAssay.
# Values joined by “and” are separate entries in the source; they are usually repeats but may differ in a detail not shown here. Identical values can stand only once. Active and inactive are the calls of the source. Unless noted, no rule for the calls is given here. Where a SMILES comes first, the peptide text is derived from it. [ ]: non-standard residue; d: D form.
# Tests used:
# [1] = test system: Aerobactin synthetase IucA (Klebsiella pneumoniae); experiment: inhibition of K. pneumoniae IucA enzyme – biochemical, Tocris library, absorbance (AID 1345561); conditions: purified IucA enzyme assay, absorbance (OD) read-out; stronger effect = lower value;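 tested at 8 µM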;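 also: 100% = enzyme without compound and 0% = no enzyme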
# [2] = viability loss with induced miR-34 in A549 – imaging, A549 dox-inducible miR-34, nuclei and caspase counts, primary screen (AID 1347080;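 active = compounds whose cell count with miR-34 switched on is under 0.7 times the count with it off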); conditions: A549 miR-34 inducible, Hoechst nuclei count, 48 h
# [3] = galactose survival enhancers in mitochondrial complex I cybrids – cell-based, galactose medium, ATP luminescence, primary screen (AID 1645843;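 active = z-score of at least 1.8 in each of two replicates, scored against plate mean and spread of sample wells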;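 also: positive z means more ATP and so rescue of galactose-driven cybrid death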); conditions: complex I mutant cybrid cells, 72 h, stronger effect = higher value
# [4] = compounds altering HSF1 focus formation in cells – imaging, Selleck Cancer Library (AID 1347162; in the data active = plate-normalised HSF1 focus index below about 0.46); conditions: human cells, HSF1 nuclear foci imaging, at 10 µM; SSMD: measured here: HSF1 foci SSMD mean; cell count: measured here: cell number; plate-normalised HSF1 focus index: stronger effect = lower value
# [5] = compounds altering viability of human ES cells (AID 493140); conditions: human embryonic stem cell survival screen; stronger effect = higher value;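 also: cells exposed to compounds for four days before counting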
# [6] = P. berghei load reduction in hepatocytes – cell-based, HepG2, luciferase luminescence, HepG2 viability, primary screen (AID 624349; in the data active = parasite load remaining mostly below about 12%, no sharp cut-off; inactive = mostly above about 10%;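 also: 100% = mean of DMSO negative control wells on the same plate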); conditions: P. berghei liver stage in HepG2, luciferase luminescence, concentration not given here; parasite load remaining: stronger effect = lower value; viability: measured here: HepG2 viability without parasites
# [7] = MELAS cybrid and Rieske KO viability enhancers – cell-based, MELAS cybrids, Rieske KO mouse fibroblasts, CellTiter-Glo, primary screen (AID 1508586;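 active = mean z-score across replicates of 1.96 or higher in either the MELAS or the Rieske mutant cell line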;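 also: z relative to plate mean and SD of compound and empty wells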); conditions: low glucose
# [8] = blockers of cellular phospholipid synthesis – cell-based, LOPAC library, screen 4, primary screen (AID 1347384); conditions: animal cells, phospholipid biosynthesis inhibition screen; at 10 µM
# [9] = molecular target: Mitogen-activated protein kinase 7 (Homo sapiens) (UniProt Q13164); experiment: Gal4-ERK5 driven luciferase induction – cell-based, HTS, primary screen (AID 1508626;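 active = luciferase signal above three times the same-plate solvent-only control wells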;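 also: luciferase driven by Gal4-ERK5 fusion binding five Gal4 sites before minimal TATA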); conditions: HeLa Gal4-ERK5 transactivation, 18 h, at 5 µM, stronger effect = higher value
# [10] = chitosan synthesis blockers in C. neoformans – flow cytometry, Cibacron Brilliant Red staining (AID 1347148); conditions: Cryptococcus neoformans chitosan, stronger effect = lower value; at 10 µM unless noted;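 also: compound exposure lasted three days at 37 degrees C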
# [11] = stronger effect = lower value, cell number ratio, induced over uninduced
# [12] = measured here: relative caspase fold change +Dox/-Dox
# [13] = measured here: total cells with miR-34 induction, stronger effect = lower value
# [14] = measured here: total cells without miR-34 induction
# Mitogen-activated protein kinase 7 (Homo sapiens), sequence (Q13164 whole entry, looked up, the tested form may be a part): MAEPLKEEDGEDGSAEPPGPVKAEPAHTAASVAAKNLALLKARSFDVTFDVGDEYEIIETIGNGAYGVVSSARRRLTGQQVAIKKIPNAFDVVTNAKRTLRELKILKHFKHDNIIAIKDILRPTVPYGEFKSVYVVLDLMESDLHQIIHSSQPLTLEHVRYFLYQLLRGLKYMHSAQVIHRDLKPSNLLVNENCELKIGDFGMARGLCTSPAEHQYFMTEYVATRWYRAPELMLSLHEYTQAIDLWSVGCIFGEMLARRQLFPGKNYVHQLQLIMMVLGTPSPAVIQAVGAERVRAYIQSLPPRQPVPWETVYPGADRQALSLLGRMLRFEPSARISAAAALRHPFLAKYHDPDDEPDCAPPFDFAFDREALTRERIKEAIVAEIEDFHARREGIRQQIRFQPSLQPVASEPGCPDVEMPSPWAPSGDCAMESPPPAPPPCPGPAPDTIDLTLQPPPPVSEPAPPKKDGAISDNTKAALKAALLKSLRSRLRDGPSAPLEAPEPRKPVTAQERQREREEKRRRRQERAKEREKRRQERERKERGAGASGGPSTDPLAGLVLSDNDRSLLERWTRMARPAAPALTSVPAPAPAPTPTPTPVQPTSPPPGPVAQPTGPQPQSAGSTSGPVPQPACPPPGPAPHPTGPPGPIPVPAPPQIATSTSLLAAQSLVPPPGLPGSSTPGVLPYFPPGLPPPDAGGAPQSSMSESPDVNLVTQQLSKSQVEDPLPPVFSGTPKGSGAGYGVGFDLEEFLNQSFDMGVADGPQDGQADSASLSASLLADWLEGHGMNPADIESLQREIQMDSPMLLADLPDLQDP
smiles,measurement,setting,value
Cc1c(C(=O)NN2CCOCC2)nn(-c2ccc(Cl)cc2Cl)c1-c1ccc(I)cc1,remaining activity,[1],115% (inactive)
same,fold change,[2]; [11],0.846 (inactive)
same,fold change,[2]; [12],0.864
same,cell count,[2]; [13],8280
same,cell count,[2]; [14],9790
same,z-score,[3],-0.285 (inactive)
Cc1nn(-c2ccccc2)c(C)c1/C=N/N1CCN(Cc2ccccc2)CC1,remaining activity,[1],122% (inactive)
same,fold change,[2]; [11],1.03 (inactive)
same,fold change,[2]; [12],0.466
same,cell count,[2]; [13],8730
same,cell count,[2]; [14],8510
same,SSMD,[4],3.26
same,cell count,[4],6930
same,plate-normalised HSF1 focus index,[4],1.18 (inactive)
same,z-score,[3],-0.095 (inactive)
CC[C@@H]1Cn2c(c3nc(-c4ccccc4)nc-3n(C)c2=O)N1,remaining activity,[1],108% (inactive)
same,fold change,[2]; [11],0.901 (inactive)
same,fold change,[2]; [12],1.44
same,cell count,[2]; [13],7600
same,cell count,[2]; [14],8440
same,z-score,[3],-0.165 (inactive)
Cc1nc2c(O)cccc2c(=O)[nH]1,remaining activity,[1],117% (inactive)
same,fold change,[2]; [11],0.957 (inactive)
same,fold change,[2]; [12],0.648
same,cell count,[2]; [13],9130
same,cell count,[2]; [14],9530
same,z-score,[3],-0.215 (inactive)
CCN(CC)CCOC(=O)C1(c2ccc([N+](=O)[O-])cc2)CCCC1,survival,[5],10.9 (inactive)
same,parasite load remaining,[6],105% (inactive)
same,viability,[6],84.2%
same,remaining activity,[1],78.5% (inactive)
same,fold change,[2]; [11],0.929 (inactive) and 1.02 (inactive)
same,fold change,[2]; [12],1.89 and 0.688
same,cell count,[2]; [13],8310 and 8650
same,cell count,[2]; [14],8940 and 8460
same,z-score,"[7]; MELAS cybrid survival, CellTiter-Glo 48 h, stronger effect = higher value",0.368 (inactive)
same,z-score,"[7]; Rieske KO mouse fibroblast survival, CellTiter-Glo 72 h",-0.484
same,z-score,[3],-1.09 (inactive)
O=C(NCCCN1CCCCCC1)C(c1ccccc1)C1CCCCC1 (stereo unspecified),remaining activity,[1],115% (inactive)
same,fold change,[2]; [11],0.949 (inactive)
same,fold change,[2]; [12],0.832
same,cell count,[2]; [13],8370
same,cell count,[2]; [14],8820
same,z-score,[3],-0.905 (inactive)
CC(=O)NCC(=O)N[C@H](CCC(=O)O)C(=O)O (Ac-Gly-[dE]-OH),remaining activity,[1],103% (inactive)
same,fold change,[2]; [11],0.899 (inactive)
same,fold change,[2]; [12],0.513
same,cell count,[2]; [13],9020
same,cell count,[2]; [14],10000
same,z-score,[3],-0.245 (inactive)
NS(=O)(=O)c1cccc2c1c([N+](=O)[O-])cc1[nH]c(=O)c(=O)[nH]c12,remaining activity,[1],96.2% (inactive)
same,fold change,[2]; [11],0.919 (inactive)
same,fold change,[2]; [12],0.625
same,cell count,[2]; [13],8900
same,cell count,[2]; [14],9680
same,outcome,[8],inactive
same,z-score,[3],-0.025 (inactive)
C[C@H]([C@@H](O)c1ccc(O)cc1)N1CCC(Cc2ccccc2)CC1 (racemic),remaining activity,[1],93.2% (inactive)
same,fold change,[2]; [11],0.927 (inactive)
same,fold change,[2]; [12],0.793
same,cell count,[2]; [13],8080
same,cell count,[2]; [14],8720
same,z-score,[3],-1.02 (inactive)
Cc1nn(C)c2nc(NNC(=O)Nc3cc(Cl)nc(Cl)c3)cc(C(C)C)c12,remaining activity,[1],121% (inactive)
same,fold change,[2]; [11],0.867 (inactive) and 1.06 (inactive)
same,fold change,[2]; [12],1.04 and 1.03
same,cell count,[2]; [13],5060 and 4050
same,cell count,[2]; [14],5840 and 3820
same,z-score,[3],-0.55 (inactive)
CC(=O)O[C@@H]1C[C@H]2C(C)(C)C(=O)C=C[C@]2(C)[C@H]2CC[C@@]3(C)[C@H](c4ccoc4)OC(=O)[C@H]4O[C@]43[C@@]21C,remaining activity,[1],103% (inactive)
same,fold change,[2]; [11],0.935 (inactive)
same,fold change,[2]; [12],1.22
same,cell count,[2]; [13],4410
same,cell count,[2]; [14],4720
same,luciferase signal,[9],96 AU (inactive)
same,z-score,[3],-0.435 (inactive)
COC(=O)C1=C(C)NC(C)=C(C(=O)OCCCN2CCC(c3ccccc3)(c3ccccc3)CC2)[C@H]1c1cccc([N+](=O)[O-])c1,remaining activity,[1],116% (inactive)
same,fold change,[2]; [11],0.98 (inactive)
same,fold change,[2]; [12],1.09
same,cell count,[2]; [13],562
same,cell count,[2]; [14],574
same,fold fluorescence,[10],5.27 [at 82 µM] (inactive)
same,SSMD,[4],-1.25
same,cell count,[4],6310
same,plate-normalised HSF1 focus index,[4],0.927 (inactive)
same,z-score,[3],-0.83 (inactive)
